# Results taken from ChEMBL document CHEMBL2218924, “A broad activity screen in support of a chemogenomic map for kinase signalling research and drug discovery” (Biochem J, 2013).
# Tests used:
# [1] = biological target: T1, Tyrosine-protein kinase ITK/TSK (Homo sapiens) (UniProt Q08881); conditions: at 10 µM
# T1 sequence (whole entry): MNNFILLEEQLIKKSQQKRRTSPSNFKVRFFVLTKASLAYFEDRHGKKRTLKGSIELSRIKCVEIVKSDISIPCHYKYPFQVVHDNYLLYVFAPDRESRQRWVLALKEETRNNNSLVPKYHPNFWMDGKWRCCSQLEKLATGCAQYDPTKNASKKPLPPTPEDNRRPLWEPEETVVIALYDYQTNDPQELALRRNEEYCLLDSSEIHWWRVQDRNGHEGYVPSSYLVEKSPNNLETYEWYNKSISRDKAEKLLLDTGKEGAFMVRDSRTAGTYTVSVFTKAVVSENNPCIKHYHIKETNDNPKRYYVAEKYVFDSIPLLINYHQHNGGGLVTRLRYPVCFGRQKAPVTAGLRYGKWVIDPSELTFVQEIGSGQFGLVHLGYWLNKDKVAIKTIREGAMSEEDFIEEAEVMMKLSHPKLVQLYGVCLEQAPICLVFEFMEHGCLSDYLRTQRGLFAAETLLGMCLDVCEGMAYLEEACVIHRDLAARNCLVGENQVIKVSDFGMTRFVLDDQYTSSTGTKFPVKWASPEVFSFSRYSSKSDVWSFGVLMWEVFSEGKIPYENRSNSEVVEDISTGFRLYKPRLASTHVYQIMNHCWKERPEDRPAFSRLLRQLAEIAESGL
# [2] = biological target: Tyrosine-protein kinase JAK2 (Homo sapiens) (UniProt O60674); conditions: at 1 µM
# [3] = biological target: Tyrosine-protein kinase JAK2 (Homo sapiens) (UniProt O60674); conditions: at 10 µM
# [4] = biological target: Vascular endothelial growth factor receptor 2 (Homo sapiens) (UniProt P35968); conditions: at 1 µM
# [5] = biological target: Vascular endothelial growth factor receptor 2 (Homo sapiens) (UniProt P35968); conditions: at 10 µM
# [6] = biological target: Mitogen-activated protein kinase 8 (Homo sapiens) (UniProt P45983); conditions: at 1 µM
# [7] = biological target: Mitogen-activated protein kinase 8 (Homo sapiens) (UniProt P45983); conditions: at 10 µM
# [8] = biological target: Mitogen-activated protein kinase 9 (Homo sapiens) (UniProt P45984); conditions: at 1 µM
# [9] = biological target: Mitogen-activated protein kinase 9 (Homo sapiens) (UniProt P45984); conditions: at 10 µM
# [10] = biological target: Mitogen-activated protein kinase 10 (Homo sapiens) (UniProt P53779); conditions: at 1 µM
# [11] = biological target: Mitogen-activated protein kinase 10 (Homo sapiens) (UniProt P53779); conditions: at 10 µM
# [12] = biological target: LIM domain kinase 1 (Homo sapiens) (UniProt P53667); conditions: at 10 µM
# [13] = biological target: T2, Serine/threonine-protein kinase STK11 (Homo sapiens) (UniProt Q15831); conditions: at 10 µM
# T2 sequence (whole entry): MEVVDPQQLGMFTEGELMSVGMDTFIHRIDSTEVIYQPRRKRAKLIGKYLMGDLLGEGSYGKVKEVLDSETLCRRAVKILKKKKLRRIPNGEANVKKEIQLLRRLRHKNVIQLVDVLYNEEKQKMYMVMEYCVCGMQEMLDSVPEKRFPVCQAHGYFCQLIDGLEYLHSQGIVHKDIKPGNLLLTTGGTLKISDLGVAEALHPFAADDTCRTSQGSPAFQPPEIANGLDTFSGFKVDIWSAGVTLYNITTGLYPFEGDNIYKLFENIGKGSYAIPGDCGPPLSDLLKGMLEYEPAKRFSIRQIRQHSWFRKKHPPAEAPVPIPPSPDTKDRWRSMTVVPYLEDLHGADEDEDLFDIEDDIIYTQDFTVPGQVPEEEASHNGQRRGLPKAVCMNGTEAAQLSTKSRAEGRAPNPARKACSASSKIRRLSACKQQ
# [14] = biological target: Serine/threonine-protein kinase 10 (Homo sapiens) (UniProt O94804); conditions: at 10 µM
# [15] = biological target: Tyrosine-protein kinase Lck (Homo sapiens) (UniProt P06239); conditions: at 1 µM
# [16] = biological target: LIM domain kinase 1 (Homo sapiens) (UniProt P53667); conditions: at 1 µM
# [17] = biological target: T2, Serine/threonine-protein kinase STK11 (Homo sapiens); conditions: at 1 µM
# [18] = biological target: Serine/threonine-protein kinase 10 (Homo sapiens) (UniProt O94804); conditions: at 1 µM
# [19] = biological target: T3, Tyrosine-protein kinase JAK3 (Homo sapiens) (UniProt P52333); conditions: at 1 µM
# T3 sequence (whole entry): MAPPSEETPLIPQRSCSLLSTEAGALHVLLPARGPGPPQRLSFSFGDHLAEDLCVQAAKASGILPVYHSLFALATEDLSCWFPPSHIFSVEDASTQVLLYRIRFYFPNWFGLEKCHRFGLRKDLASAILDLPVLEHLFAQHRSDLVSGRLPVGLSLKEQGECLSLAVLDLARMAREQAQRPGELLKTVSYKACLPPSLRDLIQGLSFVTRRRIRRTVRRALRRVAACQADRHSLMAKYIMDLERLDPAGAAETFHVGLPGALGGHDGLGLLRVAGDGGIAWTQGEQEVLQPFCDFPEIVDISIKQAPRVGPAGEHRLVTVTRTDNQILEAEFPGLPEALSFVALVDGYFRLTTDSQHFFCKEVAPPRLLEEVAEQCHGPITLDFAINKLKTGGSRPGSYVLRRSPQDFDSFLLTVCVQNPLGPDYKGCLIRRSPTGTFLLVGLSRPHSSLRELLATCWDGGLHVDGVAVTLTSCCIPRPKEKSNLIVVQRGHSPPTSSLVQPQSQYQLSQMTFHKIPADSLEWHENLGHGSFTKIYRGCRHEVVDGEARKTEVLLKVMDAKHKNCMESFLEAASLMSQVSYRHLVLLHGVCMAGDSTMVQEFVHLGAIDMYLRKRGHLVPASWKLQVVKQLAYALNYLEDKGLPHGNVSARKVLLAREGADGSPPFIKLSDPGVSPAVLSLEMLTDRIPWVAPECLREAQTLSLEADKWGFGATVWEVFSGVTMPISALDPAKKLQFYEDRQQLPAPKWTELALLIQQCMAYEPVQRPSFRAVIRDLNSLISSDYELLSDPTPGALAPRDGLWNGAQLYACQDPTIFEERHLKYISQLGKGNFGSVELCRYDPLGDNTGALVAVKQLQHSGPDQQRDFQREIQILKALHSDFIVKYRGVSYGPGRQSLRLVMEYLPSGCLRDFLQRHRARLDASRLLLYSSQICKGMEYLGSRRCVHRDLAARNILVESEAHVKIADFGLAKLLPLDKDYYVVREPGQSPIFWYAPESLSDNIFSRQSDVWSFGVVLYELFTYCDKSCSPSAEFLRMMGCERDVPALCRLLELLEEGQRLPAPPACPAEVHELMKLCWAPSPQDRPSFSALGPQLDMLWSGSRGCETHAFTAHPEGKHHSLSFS
# [20] = biological target: T3, Tyrosine-protein kinase JAK3 (Homo sapiens); conditions: at 10 µM
# Sequence of Tyrosine-protein kinase JAK2 (Homo sapiens) (O60674 whole entry): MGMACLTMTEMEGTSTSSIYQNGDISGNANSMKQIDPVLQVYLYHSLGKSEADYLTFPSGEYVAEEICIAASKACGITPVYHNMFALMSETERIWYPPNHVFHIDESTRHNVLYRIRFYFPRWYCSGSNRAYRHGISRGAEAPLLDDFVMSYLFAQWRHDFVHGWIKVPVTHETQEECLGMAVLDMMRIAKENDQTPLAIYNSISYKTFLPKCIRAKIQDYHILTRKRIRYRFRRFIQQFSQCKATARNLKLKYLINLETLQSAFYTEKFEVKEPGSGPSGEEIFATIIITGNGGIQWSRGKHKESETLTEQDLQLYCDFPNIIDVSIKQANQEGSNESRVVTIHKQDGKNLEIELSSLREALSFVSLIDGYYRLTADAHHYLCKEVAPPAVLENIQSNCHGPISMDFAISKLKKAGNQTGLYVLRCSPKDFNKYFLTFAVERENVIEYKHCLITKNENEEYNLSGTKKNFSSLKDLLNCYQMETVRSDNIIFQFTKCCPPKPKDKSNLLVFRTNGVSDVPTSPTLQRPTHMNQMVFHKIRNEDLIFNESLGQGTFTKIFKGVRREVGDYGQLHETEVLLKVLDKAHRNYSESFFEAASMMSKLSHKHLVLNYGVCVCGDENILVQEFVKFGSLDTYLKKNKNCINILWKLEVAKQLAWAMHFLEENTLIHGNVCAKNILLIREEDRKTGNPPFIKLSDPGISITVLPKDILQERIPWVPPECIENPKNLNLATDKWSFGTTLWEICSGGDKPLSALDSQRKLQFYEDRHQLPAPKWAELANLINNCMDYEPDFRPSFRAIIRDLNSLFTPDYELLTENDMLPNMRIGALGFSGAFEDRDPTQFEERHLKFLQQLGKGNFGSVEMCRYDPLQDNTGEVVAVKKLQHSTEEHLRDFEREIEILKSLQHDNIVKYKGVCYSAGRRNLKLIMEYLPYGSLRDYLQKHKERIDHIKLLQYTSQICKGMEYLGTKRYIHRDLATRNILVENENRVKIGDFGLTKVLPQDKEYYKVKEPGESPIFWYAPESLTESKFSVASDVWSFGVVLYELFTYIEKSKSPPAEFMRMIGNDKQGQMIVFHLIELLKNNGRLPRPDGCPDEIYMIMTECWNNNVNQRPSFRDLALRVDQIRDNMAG
# Sequence of Tyrosine-protein kinase Lck (Homo sapiens) (P06239 2-509 limits assumed): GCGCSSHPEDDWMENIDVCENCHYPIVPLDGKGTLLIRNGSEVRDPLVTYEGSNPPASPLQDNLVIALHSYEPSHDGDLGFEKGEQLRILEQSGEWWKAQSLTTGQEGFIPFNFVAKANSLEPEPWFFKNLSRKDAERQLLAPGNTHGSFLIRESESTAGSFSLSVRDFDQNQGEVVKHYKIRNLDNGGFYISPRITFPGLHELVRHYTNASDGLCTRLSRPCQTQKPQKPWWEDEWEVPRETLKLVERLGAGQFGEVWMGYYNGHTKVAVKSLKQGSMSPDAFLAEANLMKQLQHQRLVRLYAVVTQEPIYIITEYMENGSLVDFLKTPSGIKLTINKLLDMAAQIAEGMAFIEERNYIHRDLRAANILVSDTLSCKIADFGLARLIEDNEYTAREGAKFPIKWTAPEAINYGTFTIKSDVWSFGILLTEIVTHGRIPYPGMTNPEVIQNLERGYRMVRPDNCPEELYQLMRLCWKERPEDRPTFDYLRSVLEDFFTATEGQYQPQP
# Sequence of Mitogen-activated protein kinase 9 (Homo sapiens) (P45984 whole entry, looked up): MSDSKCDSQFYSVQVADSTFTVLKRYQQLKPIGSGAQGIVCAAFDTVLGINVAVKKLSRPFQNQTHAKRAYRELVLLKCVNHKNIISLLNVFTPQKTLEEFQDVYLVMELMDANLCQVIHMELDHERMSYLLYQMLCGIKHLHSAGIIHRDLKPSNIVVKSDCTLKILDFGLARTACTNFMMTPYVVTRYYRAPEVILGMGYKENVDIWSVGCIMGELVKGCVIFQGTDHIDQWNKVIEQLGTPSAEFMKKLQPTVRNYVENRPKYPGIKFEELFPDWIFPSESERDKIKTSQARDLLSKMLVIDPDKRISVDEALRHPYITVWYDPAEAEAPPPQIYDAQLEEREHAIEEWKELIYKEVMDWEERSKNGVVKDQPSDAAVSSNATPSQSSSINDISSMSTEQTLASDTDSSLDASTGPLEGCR
# Sequence of Mitogen-activated protein kinase 10 (Homo sapiens) (P53779 whole entry, the tested form may be a part): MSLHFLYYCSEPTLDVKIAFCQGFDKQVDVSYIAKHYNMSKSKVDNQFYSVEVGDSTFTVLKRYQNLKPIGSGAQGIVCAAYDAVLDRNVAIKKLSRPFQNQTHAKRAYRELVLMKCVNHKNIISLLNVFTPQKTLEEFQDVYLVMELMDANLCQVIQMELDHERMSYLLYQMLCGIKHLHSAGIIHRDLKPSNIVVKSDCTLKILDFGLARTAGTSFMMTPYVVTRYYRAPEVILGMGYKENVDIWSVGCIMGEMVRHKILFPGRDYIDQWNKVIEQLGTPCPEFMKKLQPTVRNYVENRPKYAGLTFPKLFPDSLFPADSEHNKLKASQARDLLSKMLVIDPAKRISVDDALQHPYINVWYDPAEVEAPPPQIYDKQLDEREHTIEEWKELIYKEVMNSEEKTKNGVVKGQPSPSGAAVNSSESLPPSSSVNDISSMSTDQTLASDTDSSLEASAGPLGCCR
# Sequence of Vascular endothelial growth factor receptor 2 (Homo sapiens) (P35968 whole entry): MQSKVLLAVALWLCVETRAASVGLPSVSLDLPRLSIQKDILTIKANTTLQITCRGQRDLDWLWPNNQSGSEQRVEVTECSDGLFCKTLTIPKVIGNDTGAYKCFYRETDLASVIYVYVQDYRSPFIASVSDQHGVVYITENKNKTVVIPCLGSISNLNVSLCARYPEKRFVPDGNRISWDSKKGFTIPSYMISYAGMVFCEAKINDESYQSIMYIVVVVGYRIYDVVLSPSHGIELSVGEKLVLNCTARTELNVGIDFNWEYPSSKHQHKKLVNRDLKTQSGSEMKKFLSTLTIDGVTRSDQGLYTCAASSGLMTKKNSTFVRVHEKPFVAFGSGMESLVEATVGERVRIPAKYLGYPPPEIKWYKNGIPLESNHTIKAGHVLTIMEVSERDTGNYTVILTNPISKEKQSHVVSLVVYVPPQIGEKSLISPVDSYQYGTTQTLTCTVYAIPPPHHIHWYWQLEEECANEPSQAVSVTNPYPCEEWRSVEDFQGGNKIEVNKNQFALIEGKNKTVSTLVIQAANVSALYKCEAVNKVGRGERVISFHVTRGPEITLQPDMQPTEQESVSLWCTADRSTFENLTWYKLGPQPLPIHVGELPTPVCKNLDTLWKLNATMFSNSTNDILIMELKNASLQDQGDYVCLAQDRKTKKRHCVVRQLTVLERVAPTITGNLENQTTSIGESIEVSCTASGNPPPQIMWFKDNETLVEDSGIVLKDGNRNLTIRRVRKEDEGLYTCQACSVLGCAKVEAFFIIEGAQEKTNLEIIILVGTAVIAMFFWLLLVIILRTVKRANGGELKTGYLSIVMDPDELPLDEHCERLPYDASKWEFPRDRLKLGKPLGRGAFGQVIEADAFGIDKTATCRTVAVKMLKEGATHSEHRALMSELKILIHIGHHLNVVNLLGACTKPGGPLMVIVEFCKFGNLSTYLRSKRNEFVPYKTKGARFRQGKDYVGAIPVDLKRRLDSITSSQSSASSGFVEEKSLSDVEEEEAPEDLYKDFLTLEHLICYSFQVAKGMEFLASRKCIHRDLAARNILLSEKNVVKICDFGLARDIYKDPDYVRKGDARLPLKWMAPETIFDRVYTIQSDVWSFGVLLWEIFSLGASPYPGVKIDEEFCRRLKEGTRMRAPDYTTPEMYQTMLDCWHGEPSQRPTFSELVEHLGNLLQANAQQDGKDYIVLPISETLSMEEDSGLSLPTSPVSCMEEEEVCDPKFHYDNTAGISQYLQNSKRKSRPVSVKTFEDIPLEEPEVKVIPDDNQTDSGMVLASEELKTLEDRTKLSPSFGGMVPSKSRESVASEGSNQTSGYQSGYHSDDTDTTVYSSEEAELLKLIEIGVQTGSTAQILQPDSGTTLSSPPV
# Sequence of LIM domain kinase 1 (Homo sapiens) (P53667 whole entry, looked up, the tested form may be a part): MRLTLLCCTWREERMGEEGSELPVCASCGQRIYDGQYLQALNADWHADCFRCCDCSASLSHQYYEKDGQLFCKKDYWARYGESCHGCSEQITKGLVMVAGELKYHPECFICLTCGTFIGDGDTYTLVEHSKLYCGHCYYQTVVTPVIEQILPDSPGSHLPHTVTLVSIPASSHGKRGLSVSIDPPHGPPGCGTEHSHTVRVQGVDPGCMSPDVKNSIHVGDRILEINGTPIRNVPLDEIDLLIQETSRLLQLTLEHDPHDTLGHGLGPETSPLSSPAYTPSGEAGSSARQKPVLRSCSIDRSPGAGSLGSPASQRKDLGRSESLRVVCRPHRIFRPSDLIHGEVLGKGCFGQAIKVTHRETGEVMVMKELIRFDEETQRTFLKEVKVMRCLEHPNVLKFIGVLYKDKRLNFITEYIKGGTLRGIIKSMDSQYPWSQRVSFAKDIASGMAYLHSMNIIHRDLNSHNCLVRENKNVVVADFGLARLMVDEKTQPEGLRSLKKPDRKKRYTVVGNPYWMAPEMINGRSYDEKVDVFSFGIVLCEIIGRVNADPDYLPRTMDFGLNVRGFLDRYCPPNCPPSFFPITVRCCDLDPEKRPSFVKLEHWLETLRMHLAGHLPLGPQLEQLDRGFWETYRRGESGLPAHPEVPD
# Sequence of Mitogen-activated protein kinase 8 (Homo sapiens) (P45983 whole entry): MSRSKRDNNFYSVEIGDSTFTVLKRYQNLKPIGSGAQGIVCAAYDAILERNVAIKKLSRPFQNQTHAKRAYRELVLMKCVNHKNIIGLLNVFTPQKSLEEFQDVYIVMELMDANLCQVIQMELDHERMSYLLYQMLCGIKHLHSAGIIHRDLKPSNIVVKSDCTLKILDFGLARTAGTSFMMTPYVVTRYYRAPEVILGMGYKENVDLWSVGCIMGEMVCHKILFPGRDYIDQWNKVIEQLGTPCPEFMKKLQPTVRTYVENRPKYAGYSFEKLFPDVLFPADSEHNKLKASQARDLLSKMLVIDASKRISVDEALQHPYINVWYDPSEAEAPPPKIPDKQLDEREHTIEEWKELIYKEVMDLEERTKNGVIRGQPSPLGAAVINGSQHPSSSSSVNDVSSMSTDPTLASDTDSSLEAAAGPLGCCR
Compound,residual activity [1],residual activity [2],residual activity [3],residual activity [4],residual activity [5],residual activity [6],residual activity [7],residual activity [8],residual activity [9],residual activity [10],residual activity [11],residual activity [12],residual activity [13],residual activity [14],residual activity [15],residual activity [16],residual activity [17],residual activity [18],residual activity [19],residual activity [20]
CCOC(=O)c1c(C)[nH]c(/C=C2\C(=O)Nc3ccccc32)c1C,99%,92%,100%,16%,28%,–,–,–,–,–,–,–,–,–,–,–,–,–,–,–
CSc1nc(-c2ccc(F)cc2)c(-c2ccnc(NC(C)c3ccccc3)c2)[nH]1 (stereo not drawn),53%,–,–,–,87%,90%,32%,39%,-6%,4%,-3%,71%,98%,96%,85%,–,–,–,–,–
CCCC(=O)Oc1ccc2[nH]c(C(=O)c3cc4ccccc4[nH]3)cc2c1,101%,103%,100%,94%,70%,94%,81%,–,89%,69%,69%,80%,96%,96%,89%,98%,98%,85%,–,–
Nc1nc(Nc2ccc(S(N)(=O)=O)cc2)nn1C(=O)c1c(F)cccc1F,40%,11%,0%,33%,4%,–,–,102%,48%,51%,12%,2%,95%,6%,58%,12%,99%,17%,7%,1%
N#C/C(=C\c1ccc(O)c(O)c1)C(=O)NCc1ccccc1,104%,–,–,–,87%,–,–,–,–,–,72%,–,100%,–,–,–,102%,–,–,–
CCCCc1c(-c2ccc(OC)cc2)[nH]c2nccnc12,92%,71%,49%,73%,68%,105%,–,91%,109%,48%,41%,57%,101%,110%,55%,50%,108%,–,81%,86%
O=C(c1cc2cc(O)ccc2[nH]1)c1cc2cc(O)ccc2[nH]1,16%,–,–,18%,3%,–,–,–,–,51%,33%,41%,–,20%,16%,74%,100%,55%,64%,17%
O=C(Nc1nc2ccccc2n1CCN1CCOCC1)c1cccc([N+](=O)[O-])c1,52%,24%,40%,–,–,–,–,–,–,–,–,88%,100%,–,–,105%,100%,–,85%,69%
Cn1c2ccccc2c2c3c(c4c5ccccc5n(CCC#N)c4c21)CNC3=O,4%,4%,3%,7%,6%,–,31%,–,73%,7%,9%,20%,96%,8%,–,48%,82%,21%,1%,2%
Nc1ncnc2[nH]nc(Nc3ccc(F)cc3)c12,78%,103%,93%,97%,54%,105%,93%,92%,93%,98%,92%,58%,–,7%,49%,90%,102%,53%,101%,90%
CCN(CC)CCNC(=O)c1c(C)[nH]c(/C=C2\C(=O)Nc3ccc(Cl)cc32)c1C,2%,72%,20%,2%,1%,97%,82%,–,–,80%,75%,44%,–,5%,12%,99%,–,15%,62%,16%
COc1cc2nccc(Oc3ccc(NC(=S)NC(=O)c4ccccc4C)cc3)c2cc1OC,48%,–,–,4%,3%,95%,78%,–,87%,69%,79%,28%,90%,7%,1%,60%,98%,6%,86%,92%
CC(C)(C)n1nc(Cc2cccc3ccccc23)c2c(N)ncnc21,106%,101%,121%,69%,14%,108%,78%,108%,78%,28%,-1%,69%,61%,41%,36%,101%,91%,80%,99%,100%
Cn1sc(=O)n(Cc2ccccc2)c1=O,83%,91%,98%,99%,91%,89%,88%,91%,93%,75%,94%,79%,93%,95%,–,86%,97%,95%,–,–
